This note sets out measurements from PubChem BioAssay (Tox21).

A short description of experiment [1]: qHTS RealTime-Glo MT Cell Viability Assay in HEK293 cells - 8 hour (AID 1224887). Further: nearly all actives have a fitted effect of over 50% in size. Further: potency means the concentration at half of the fitted maximal effect. The essentials: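 HEK293 + NanoLuc + prosubstrate, 600 cells/well; 5 h, 37 C/5% CO2; compound 23 nL in DMSO by pintool; 37 C; luminescence read at 0, 8, 16, 24, 32 and 40 h time points.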
Experiment [2] can be described thus: A CellTox Green Cytotoxicity Assay to monitor cytotoxicity in HEK293 cells - 16 hour (AID 1224888). Further: nearly all actives have a fitted effect of over 35% in size. Further: potency means the concentration at half of the fitted maximal effect. The essentials: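 Tox21 screen in HEK293: membrane-impermeant cyanine dye fluoresces on binding dead-cell DNA; compound pinned 5 h post-seeding, plates held at 37 C, signal read repeatedly through 40 h.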
A short description of experiment [3]: qHTS RealTime-Glo MT Cell Viability Assay in HepG2 cells - 0 hour (AID 1224889). Further: nearly all actives have a fitted effect of over 50% in size. A digest of the protocol: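 Compound treatment began 5 h after plating HepG2 cells (600/well) with NanoLuc luciferase and prosubstrate. Plates stayed at 37 C for 40 h; luminescence was captured at six time points, 0 h through 40 h.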
On the technique in general: qHTS replaces the single test concentration by a dilution series.

The nature of experiment [4]: A CellTox Green Cytotoxicity Assay to monitor cytotoxicity in HepG2 cells - 8 hour (AID 1224890). Further: nearly all actives have a fitted effect of over 45% in size. Further: potency means the concentration at half of the fitted maximal effect. The essentials:
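Measurements at 0, 8, 16, 24, 32 and 40 h of treatment captured CellTox Green fluorescence in HepG2 cells that had been co-plated with reagent and preincubated 5 h at 37 C/5% CO2.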

Experiment [5] is described as follows: qHTS assay to identify small molecule antagonists of the estrogen receptor alpha (ER-alpha) signaling pathway using the BG1 cell line in the presence of 0.1 nM 17-beta-estradiol - cell viability counter screen (AID 1259241). Further: nearly all actives have a fitted effect of over 40% in size. A digest of the protocol: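 Cells were plated and left 24 hr, compounds in DMSO were pinned in, 17beta-estradiol was added to 0.1 nM final, and after 22 hr CellTiter-Fluor reagent was added for 30 min before fluorescence was read.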

Experiment [6] in a line: qHTS assay to identify small molecule antagonists of the androgen receptor (AR) signaling pathway using the MDA cell line in the presence of 0.5 nM R1881 - cell viability counter screen (AID 1259242). Further: nearly all actives have a fitted effect of over 45% in size. Further: potency means the concentration at half of the fitted maximal effect. The essentials:
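Concentration-response screen of compounds for toxicity in MDA-kb2 reporter cells: 16 hr at 37C with 0.5 nM R1881, endpoint live-cell protease fluorescence measured in the reporter wells.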

Experiment [7] deals with Androgen receptor (Homo sapiens) (UniProt P10275). As to the kind of experiment: qHTS assay to identify small molecule antagonists of the androgen receptor (AR) signaling pathway using the MDA cell line in the presence of 0.5 nM R1881 (AID 1259243). Further: nearly all actives have a fitted effect of over 50% in size. Further: potency means the concentration at half of the fitted maximal effect. A digest of the protocol: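 With R1881 held at 0.5 nM (final), compound effects on MMTV-luciferase expression in MDA-kb2 cells were scored by luminescence after a 16 hr, 37C incubation.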
Androgen receptor (Homo sapiens), sequence (P10275 whole entry, looked up): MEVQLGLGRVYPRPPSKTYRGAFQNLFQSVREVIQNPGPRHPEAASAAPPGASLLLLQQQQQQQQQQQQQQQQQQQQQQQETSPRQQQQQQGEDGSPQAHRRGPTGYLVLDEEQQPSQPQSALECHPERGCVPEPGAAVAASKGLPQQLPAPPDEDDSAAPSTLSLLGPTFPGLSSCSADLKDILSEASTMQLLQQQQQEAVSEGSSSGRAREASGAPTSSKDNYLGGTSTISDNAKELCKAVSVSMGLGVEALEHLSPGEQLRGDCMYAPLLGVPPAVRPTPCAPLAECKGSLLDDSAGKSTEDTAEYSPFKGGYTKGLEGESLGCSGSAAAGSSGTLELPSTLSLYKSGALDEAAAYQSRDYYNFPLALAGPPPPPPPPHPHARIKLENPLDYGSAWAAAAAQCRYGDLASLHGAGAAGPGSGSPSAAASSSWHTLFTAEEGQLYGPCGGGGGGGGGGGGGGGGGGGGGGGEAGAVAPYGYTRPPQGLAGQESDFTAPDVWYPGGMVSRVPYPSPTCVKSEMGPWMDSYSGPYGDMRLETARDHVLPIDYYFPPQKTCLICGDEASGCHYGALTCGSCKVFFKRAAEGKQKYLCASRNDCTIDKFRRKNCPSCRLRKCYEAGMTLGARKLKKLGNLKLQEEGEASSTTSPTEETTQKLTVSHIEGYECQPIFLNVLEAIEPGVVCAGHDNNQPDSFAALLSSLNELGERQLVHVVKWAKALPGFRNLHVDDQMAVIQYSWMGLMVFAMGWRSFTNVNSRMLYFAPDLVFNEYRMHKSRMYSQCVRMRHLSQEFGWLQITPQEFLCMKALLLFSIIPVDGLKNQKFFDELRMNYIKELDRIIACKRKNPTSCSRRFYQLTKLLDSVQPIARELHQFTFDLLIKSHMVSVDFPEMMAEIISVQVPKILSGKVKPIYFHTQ

Experiment [8] deals with Estrogen receptor (Homo sapiens) (UniProt P03372). As to the kind of experiment: qHTS assay to identify small molecule antagonists of the estrogen receptor alpha (ER-alpha) signaling pathway using the BG1 cell line in the presence of 0.1 nM 17-beta-estradiol (AID 1259244). Further: nearly all actives have a fitted effect of over 50% in size. A digest of the protocol:
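Compounds were tested against 0.1 nM (final) 17beta-estradiol in VM7Luc4E2 cells, which express full-length ER-alpha and an ERE-luciferase reporter; luminescence was recorded following 22 h exposure.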

Experiment [9] is described as follows: qHTS assay to identify small molecule HDAC inhibitors (AID 1259364).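 Further: wild-type HCT-116 cells with endogenous class I/II HDAC activity; top concentration of the series differs between compounds; nearly all actives have a fitted effect of over 45% in size.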 A digest of the protocol:
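Screening used wild-type human colon HCT-116 cells incubated overnight, dosed with compounds for 2 hours, and assayed with a homogeneous luminogenic HDAC I/II reagent for 30 minutes at room temperature.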

A short description of experiment [10]: qHTS assay to identify small molecule HDAC inhibitors - cell viability counter screen (AID 1259365). A digest of the protocol: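 Counter screen in wild-type HCT-116 cells: compounds dissolved in DMSO are pin-transferred onto overnight-plated cells and left 2hr at 37C. ATP-based CellTiter-Glo luminescence then measures viable cells.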
Experiment [11] in a line: qHTS assay to identify small molecule agonists of the sonic hedgehog signaling (Shh) pathway - cell viability counter screen (AID 1259366). Further: nearly all actives have a fitted effect of over 50% in size. Further: potency means the concentration at half of the fitted maximal effect. A digest of the protocol:
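Cells are plated at 2,000 per well and left 4hr at 37C, 5% CO2 before compound addition. After 23hr of treatment, CellTiter-Fluor reagent is added for 1hr at 37C and fluorescence is measured.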

Experiment [12] in a line: qHTS assay to identify small molecule antagonists of the sonic hedgehog signaling (Shh) pathway - cell viability counter screen (AID 1259367). Further: nearly all actives have a fitted effect of over 55% in size. Further: potency means the concentration at half of the fitted maximal effect. A digest of the protocol: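 Tox21 library chemicals were tested on a Gli1-Luc NIH/3T3 clone (2,000 cells/well) stimulated by conditioned medium; viability was quantified as fluorescence from CellTiter-Fluor reagent added at 23 hr.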

A short description of experiment [13]: qHTS assay to identify small molecule agonists of the sonic hedgehog signaling (Shh) pathway (AID 1259368; calls by dose curve;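 further: NIH/3T3-derived 3T3Gli1-Luc cells carrying a stable Gli1-driven firefly luciferase reporter; series mostly up to about 92 µM; nearly all actives have a fitted effect of over 15% in size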). The essentials:
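Hedgehog pathway agonism scored by increased firefly luciferase luminescence in 3T3Gli1-Luc cells treated 24 hr at 37 C; detection used a 30 min room-temperature reagent incubation.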

Experiment [14] is described as follows: qHTS assay to identify small molecule antagonists of the sonic hedgehog signaling (Shh) pathway (AID 1259369; calls by dose curve; further: nearly all actives have a fitted effect of over 45% in size; further: potency means the concentration at half of the fitted maximal effect). The essentials: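 NIH/3T3 stable Gli1-Luc clone, 2,000 cells/well, 4hr settle; cpd + conditioned medium 24hr; Luc reagent 30min RT; luminescence.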
The target of experiment [15] is Estrogen receptor beta (Homo sapiens) (UniProt Q92731). The experiment is described as follows: qHTS assay to identify small molecule agonists of the estrogen receptor beta (ER-beta) signaling pathway (AID 1259377; active means well fitted activation curve with a large enough effect in the signal ratio in the repeat runs, not every such curve was filed as active; the % refers to the signal ratio). A digest of the protocol: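 Agonist mode cell assay in GripTite HEK293T cells expressing an ER-beta fusion that drives beta-lactamase from an Upstream Activator Sequence; 16 hr compound exposure at 37C, then 2 h LiveBLAzer B/G FRET substrate at room temperature, fluorescence read-out.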
Estrogen receptor beta (Homo sapiens), sequence (Q92731 whole entry, looked up, the tested form may be a part): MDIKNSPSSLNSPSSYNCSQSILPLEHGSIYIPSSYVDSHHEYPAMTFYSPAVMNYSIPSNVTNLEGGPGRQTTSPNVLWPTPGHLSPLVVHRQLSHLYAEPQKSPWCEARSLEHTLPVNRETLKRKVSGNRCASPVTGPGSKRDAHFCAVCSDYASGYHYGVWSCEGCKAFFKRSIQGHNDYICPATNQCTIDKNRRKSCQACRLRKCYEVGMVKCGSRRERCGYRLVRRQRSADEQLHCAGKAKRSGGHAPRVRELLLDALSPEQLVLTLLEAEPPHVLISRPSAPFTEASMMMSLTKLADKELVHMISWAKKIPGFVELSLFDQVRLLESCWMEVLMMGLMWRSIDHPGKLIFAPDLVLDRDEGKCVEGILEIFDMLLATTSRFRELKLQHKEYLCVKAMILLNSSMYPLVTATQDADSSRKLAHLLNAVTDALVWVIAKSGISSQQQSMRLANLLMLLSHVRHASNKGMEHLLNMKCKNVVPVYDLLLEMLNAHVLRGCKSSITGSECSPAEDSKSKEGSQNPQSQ

Experiment [16] has the same target. The experiment is described as follows: qHTS assay to identify small molecule antagonists of the estrogen receptor beta (ER-beta) signaling pathway (AID 1259378; active means well fitted inhibition curve with a large enough effect in the signal ratio in the repeat runs, not every such curve was filed as active; the % refers to the signal ratio). A digest of the protocol:
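ER-beta-UAS-bla HEK293T cells in 2% charcoal-stripped FBS medium treated with compound plus 1nM final 17-beta-estradiol for 16 hr at 37C. Beta-lactamase reporter read by FRET substrate fluorescence after 2 hours at room temperature.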

Experiment [17] in a line: qHTS assay to identify small molecule agonists of the estrogen receptor beta (ER-beta) signaling pathway - cell viability counter screen (AID 1259380). Further: nearly all actives have a fitted effect of over 30% in size. The essentials: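 Measured: luminescence from CellTiter-Glo after 30 min at room temperature, added to wells already read for the LiveBLAzer FRET reporter (2 hr substrate); ER-beta-UAS-bla HEK293T cells had 16 hr compound treatment at 37C, 5% CO2.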

The target in experiment [18] is Androgen receptor (Homo sapiens) (UniProt P10275). The experiment is described as follows: qHTS assay to identify small molecule agonists of the androgen receptor (AR) signaling pathway in the presence of an antagonist (AID 1259381; calls by dose curve; further: nearly all actives have a fitted effect of over 15% in size). A digest of the protocol: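 Luminescent ONE-Glo read, 30min at room temperature, follows 16hr compound exposure (15 concentrations) of MDA-kb2 cells at 37C, 0% CO2, with nilutamide added at 3.0uM final.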

Experiment [19] is described as follows: qHTS assay to identify small molecule agonists of the androgen receptor (AR) signaling pathway in the presence of an antagonist - cell viability counter screen (AID 1259379). Further: nearly all actives have a fitted effect of over 25% in size. Further: potency means the concentration at half of the fitted maximal effect. The essentials:
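MDA-kb2 viability measured by CellTiter-Fluor fluorescence in the same wells as the luciferase signal; nilutamide 3.0uM final; 15-point compound titration; 16 hr at 37C.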

Values without a mark were called inactive. Results filed as inconclusive are left out. Active and inactive are the calls of the source. Unless noted, the call rests on the fitted dose curve; in most records, active means well fitted curve in the direction sought with a large enough effect in the repeat runs; inconclusive means weak or mixed curves; inactive means no such curve, though single readings can be large; an effect the other way counts as inactive or inconclusive.

Estrogen receptor (Homo sapiens), sequence (P03372 whole entry, looked up): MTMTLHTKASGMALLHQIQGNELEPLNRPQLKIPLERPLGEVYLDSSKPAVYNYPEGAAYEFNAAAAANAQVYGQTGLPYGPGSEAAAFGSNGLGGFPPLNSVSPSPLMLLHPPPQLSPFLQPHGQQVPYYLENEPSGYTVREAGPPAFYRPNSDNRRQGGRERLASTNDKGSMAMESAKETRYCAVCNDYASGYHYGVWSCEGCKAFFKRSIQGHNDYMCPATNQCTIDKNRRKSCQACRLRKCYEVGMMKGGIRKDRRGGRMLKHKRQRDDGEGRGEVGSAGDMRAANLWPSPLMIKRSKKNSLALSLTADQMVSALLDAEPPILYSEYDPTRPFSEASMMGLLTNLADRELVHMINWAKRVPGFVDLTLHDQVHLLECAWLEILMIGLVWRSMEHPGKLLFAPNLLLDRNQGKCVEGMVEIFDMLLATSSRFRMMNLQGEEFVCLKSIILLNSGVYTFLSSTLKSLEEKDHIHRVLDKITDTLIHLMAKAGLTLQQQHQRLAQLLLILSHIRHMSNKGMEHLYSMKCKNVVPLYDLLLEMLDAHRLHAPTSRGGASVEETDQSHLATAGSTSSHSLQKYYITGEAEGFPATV

In the case of `O=[N+]([O-])c1ccc(CO)cc1`, the Potency entry in experiment [1], in experiment [2], in experiment [3], in [4], in experiment [5] and in experiment [6] was “inactive” in each case. Further, the Potency entry in [7], in [8], in experiment [9], in experiment [10], in [11] and in [12] was “inactive” throughout. The Potency result in experiment [13], in [14], in experiment [16], in experiment [17] and in [18] was “inactive” each time. Also, the call in experiment [15] was inactive.
With `CCC(O)CO` (centres undefined), the Potency result in [1], in experiment [2], in experiment [3], in [4], in [5] and in experiment [6] was “inactive” in each case. Further, the Potency entry in [7], in experiment [9], in experiment [10], in experiment [11], in experiment [12] and in experiment [13] was “inactive” in each case. In addition, the Potency result in experiment [14], in experiment [16], in [19] and in [18] was “inactive” each time. In addition, the compound was classed as inactive in [15].
As for `C/C=C/C(=O)C1=C(C)C=CCC1(C)C`, the Potency entry in [1], in experiment [2], in [3], in experiment [4], in experiment [5] and in experiment [6] was “inactive” each time. The Potency result in [7], in experiment [8], in [9], in [10], in [11] and in experiment [12] was “inactive” each time. In addition, the Potency entry in [13], in experiment [14], in experiment [19], in experiment [17] and in experiment [18] was “inactive” throughout.
For the compound `Brc1cc(Br)cc(Br)c1`, the Potency result in [1], in experiment [2], in experiment [3], in [4], in experiment [5] and in experiment [6] was “inactive” each time. Besides, the Potency entry in [7], in experiment [8], in [9], in experiment [10], in experiment [11] and in [12] was “inactive” throughout. Further, the Potency result in [13], in experiment [19], in [17] and in experiment [18] was “inactive” in each case.
As for `CC/C(=C(/c1ccc(O)cc1)c1ccc(OCCN(C)C)cc1)c1ccccc1`, the Potency was 14.4 µM (active) in experiment [1]; 28.8 µM (active) in [2]; 32.3 µM (active) in [4]; 40.3 µM (active) in experiment [6]; 32 µM (active) in experiment [7]; 18 µM (active) in experiment [11]. Further, the Potency was 18 µM (active) in [12], 14.3 µM (active) in [14] and 40.3 µM (active) in experiment [19]. The Potency entry in experiment [3], in experiment [5], in [9], in experiment [13] and in experiment [18] was “inactive” each time.
For the compound `Cc1c[nH]c(=O)[nH]c1=O`, the Potency result in [1], in experiment [2], in experiment [3], in experiment [4], in [5] and in experiment [6] was “inactive” throughout. The Potency entry in experiment [7], in experiment [9], in experiment [10], in [11], in [12] and in experiment [13] was “inactive” in each case. Also, the Potency result in [14], in [16] and in experiment [18] was “inactive” in each case.
Consider `C/C=C/C(=O)OCC(C)C`, for which the Potency result in experiment [1], in experiment [2], in experiment [3], in experiment [4], in experiment [5] and in experiment [6] was “inactive” in each case. Moreover, the Potency result in experiment [7], in [8], in experiment [9], in experiment [11], in experiment [12] and in experiment [13] was “inactive” in each case. For the same compound, the Potency entry in experiment [14], in experiment [16], in [17] and in experiment [18] was “inactive” throughout. In [15], the result was inactive.
